Assay outcomes from PubChem BioAssay.
H9c2 protect: modulators protecting cardiomyocytes from myocardial damage | AID 588492 | protection from H2O2 cell death, % at 20 µM | 0.63% of 360,000 active | H9c2 cardiomyocytes, H2O2 injury protection, ATPLite, 2 h;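 active = compounds giving at least 50% protection of heart cells from peroxide-induced death in the single-dose screen, raw or plate-pattern-corrected value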;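 also: 0% = DMSO wells with peroxide and 100% = DMSO wells without peroxide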
UBC9 SUMO inh: SUMOylation inhibition; P63279; 0.36% of 290,000 active; inhibition, % at 35 µM; AID 2006; HTRF SUMOylation assay, SAE1/SAE2 + UBC9, in vitro; in the data active = inhibition above about 50%, passing the limit was not always enough; inconclusive = no clear call, values can overlap the other calls
Target sequence (P63279 whole entry, looked up): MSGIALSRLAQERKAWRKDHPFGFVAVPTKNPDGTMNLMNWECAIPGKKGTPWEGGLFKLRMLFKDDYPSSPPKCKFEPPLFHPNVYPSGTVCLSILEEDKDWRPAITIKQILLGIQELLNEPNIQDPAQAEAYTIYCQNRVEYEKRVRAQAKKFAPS
ALR inh: human ALR oxidase inhibition via reduced H2O2 | P55789 | purified ALR, DTT oxidation, H2O2 HRP-luminol luminescence | inhibition, % (no concentration beside the values) | 3.8% of 290,000 active | AID 485317;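 active = mean replicate inhibition above about 79%, with every replicate also reaching it, limit read from the data; inconclusive = only one of the two criteria met; inactive = mean below limit and not every replicate reaching it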
NTR1 ag: activates human neurotensin receptor 1. activation, % at 20 µM. AID 493036. NTR1-U2OS beta-arrestin-GFP spot imaging, agonist mode. 0.17% of 330,000 active. P30989;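 active = activation at or above 40% of the spot to cytoplasm intensity ratio, with at least 20 cells analyzed; inconclusive = wells under 20 cells, flagged as cytotoxic or low count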;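 also: 0% = DMSO without peptide and 100% = 100 nM NTR1 peptide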
Target sequence (P30989 whole entry, looked up): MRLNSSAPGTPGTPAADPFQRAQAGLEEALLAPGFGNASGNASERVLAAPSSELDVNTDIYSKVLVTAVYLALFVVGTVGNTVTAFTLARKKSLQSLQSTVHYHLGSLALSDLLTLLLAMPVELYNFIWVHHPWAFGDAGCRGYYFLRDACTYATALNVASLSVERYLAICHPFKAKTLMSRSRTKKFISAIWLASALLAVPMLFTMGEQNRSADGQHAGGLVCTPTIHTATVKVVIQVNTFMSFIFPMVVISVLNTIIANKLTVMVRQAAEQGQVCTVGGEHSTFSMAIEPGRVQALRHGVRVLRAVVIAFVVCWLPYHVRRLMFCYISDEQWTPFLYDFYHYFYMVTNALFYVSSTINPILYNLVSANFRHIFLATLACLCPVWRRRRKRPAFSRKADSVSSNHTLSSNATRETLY
Active calls of the source: *; ? = inconclusive; / = no result given. This is a sample that favours compounds with a hit; in the whole collection about 3.9% have one here.

SMILES	H9c2 protect	UBC9 SUMO inh	ALR inh	NTR1 ag
CCOc1ccc(-c2csc(N)c2C(=O)OC)cc1	-9	-11	29	-2
Cc1cc(Cl)c(OCCOCCN2CCCCC2)c(Br)c1	1	-3	/	3
COc1ccc(N2CCN(C(c3cccs3)C(C)NC(=O)C(=O)N3CCCCC3)CC2)cc1 (stereo not given)	2	4	98*	0
O=C(Nc1nnc(-c2ccccc2)o1)c1ccc(Cl)cc1	29	24	-7	0
O=C(NNc1nc2ccccc2s1)c1ccccc1F	31	-3	97*	0
COc1cc(/C=C/C(=O)N[C@@H](Cc2c[nH]c3ccccc23)C(=O)O)ccc1O	-2	23	86*	0
COc1ccc2nc(NC(=O)Nc3ccccc3)sc2c1	-38	3	/	0
CCN(C(=O)COC(=O)c1cc([N+](=O)[O-])ccc1N1CCOCC1)c1ccccc1	-2	/	/	0
CCOC(=O)c1sc2nc3c(SCCC(=O)O)cc(C(=O)c4cc(OC)ccc4O)cn3c(=O)c2c1C	-1	74*	/	/
COc1ccc(C)cc1NCc1cc(=O)oc2cc(-c3ccccc3)c(O)cc12	7	10	/	3
Cc1ccc(S(=O)(=O)N2CCN(C(=O)N3CCOCC3)C2C(C)C)cc1 (stereo not given)	8	-6	-11	2
COc1ccccc1C(=O)NC(=O)COC(=O)Cn1[nH]c(=O)c2ccccc2c1=O	84*	/	-12	2
COc1ccc(-c2nc(CS(=O)(=O)CC(=O)NC3CCCCCC3)c(C)o2)cc1	-3	12	99*	2
O=C1c2ccccc2C(Nc2ccc3c(c2)OCO3)N1Cc1ccco1 (stereo not given)	-6	-28	99*	2
CCOC(=O)c1cnc2ccc(OC)cc2c1Nc1ccc(N2CCN(C)CC2)cc1	4	0	99*	2
CCOC(=O)Nc1sc(NS(=O)(=O)c2ccccc2)nc1C	2	14	98*	0
CCCCNC(=O)CS(=O)Cc1nc(-c2cccc(Cl)c2)oc1C (stereo not given)	8	3	100*	-1
COc1cccc(Nc2c(F)c(OC)c(F)c(F)c2C(=O)O)c1	-1	-23	21	-1
N#CCC(=O)Nc1ccc(C(=O)OCC(=O)N2CCN(C(=O)c3ccco3)CC2)cc1	7	/	100*	-1
CCn1c(=O)c(C(=O)NC(C)c2ccccc2)c(O)c2ccccc21 (stereo not given)	55*	0	4	4
CCCCC(NC(=O)Cc1c(C)c2cc3c(-c4ccccc4)coc3c(C)c2oc1=O)C(=O)O (stereo not given)	4	9	98*	21
COc1cc(CN2CCNC(=O)C2CC(=O)N(C)CCC2CCOCC2)cc(OC)c1 (stereo not given)	-2	0	-6	1
O=c1[nH]c(=S)[nH]nc1Cc1ccccc1	4	28	12	-4
CNC(=O)NC(=O)CSc1nnc(-c2ccco2)n1Cc1ccccc1	12	-11	-2	10
O=C(NNc1nc2c(F)cc(F)cc2s1)C1=COCCO1	0	-8	98*	1
SMILES	H9c2 protect	UBC9 SUMO inh	ALR inh	NTR1 ag
CCOC(=O)c1ccc(-c2ccc3ncnc(NCc4csc(C)n4)c3c2)o1	68*	/	/	/
COc1cccc(/C=C2\C(=O)C(=O)c3ccccc32)c1	0	43	100*	0
COc1ccc(C(C(=O)NC2CCCC2)N(C(=O)c2snc(C(N)=O)c2N)c2cc(C)ccc2OC)cc1OC (stereo not given)	-4	12	/	1
COC(=O)Nc1sc2c(c1C(=O)NCc1ccco1)CCCC2	6	-6	-4	1
O=C(Cn1[nH]c(=O)c2ccccc2c1=O)OCC(=O)N(Cc1ccccc1)Cc1ccccc1	106*	-6	/	-1
CCc1nc(SCC(=O)NNC(=O)c2ccc(OC)cc2)c2ccccc2n1	10	19	-4	1
O=c1[nH]c2ccccc2cc1CN(c1ccccc1)S(=O)(=O)c1ccccc1	4	-6	-2	2
CN1CCN(C(c2cccnc2)c2ccc3cccnc3c2O)CC1 (stereo not given)	62*	-56	-3	0
CCn1nc(C)cc1C(=O)N1CCCC(Nc2ccc(C(C)C)cc2)C1 (stereo not given)	-5	-8	/	1
O=C(O)CCc1ccc(-c2ccc(Cl)cc2)o1	6	12	97*	0
COc1ccc(/C=C2/N=C3CCCCCN3C2=O)cc1	-2	-3	-2	0
CC(=O)Nc1ccc(SCC(=O)N(C)C2CCS(=O)(=O)C2)cc1 (stereo not given)	0	17	98*	0
O=C(O)/C=C\C(=O)Nc1ccc(N2CCN(c3ccc(Cl)c(Cl)c3)CC2)cc1	7	12	16	13
CCc1nc(N2CCN(C(=O)CCCl)CC2)c2c3c(sc2n1)CCCC3	2	/	/	/
O=C1Nc2ccc3c(c2C1=Cc1cc2c(cc1Br)OCO2)OCO3	0	/	/	/
Cn1c(SCc2c(F)cccc2Cl)nc2c(c1=O)SCC2	-5	5	/	10
Cc1cc(-c2n[nH]c(=S)o2)c(C)n1-c1ccccc1	/	-13	95*	-2
N#Cc1ccccc1NC(=S)NC(=O)c1cccnc1	-2	-2	95*	0
N#C/C(=C\c1cccnc1)c1nc2ccccc2[nH]1	19	14	3	1
CC(N=C1NS(=O)(=O)c2ccccc21)c1ccccc1 (stereo not given)	8	12	-4	-1
O=C1Nc2ccc(NS(=O)(=O)c3cccs3)c3cccc1c23	16	13	73	0
O=C(NCc1n[nH]c(=S)n1-c1ccccc1)c1ccc(S(=O)(=O)N2CCOCC2)cc1	-3	17	91*	2
CC(=O)Oc1ccc(-c2cccc(C(=O)N(C)c3ccc(O)cc3)c2)cc1	-1	14	86*	2
Cc1cc(N2CCOCC2)nc(N)n1	-6	12	/	0
CN1CCc2c(sc3c2C(=O)NC(c2ccco2)N3)C1 (stereo not given)	-2	19	0	-1
SMILES	H9c2 protect	UBC9 SUMO inh	ALR inh	NTR1 ag
CCOC(=O)c1cc(C#N)c(SCC(N)=O)[nH]c1=O	-1	10	-17	-1
CCN1C(=S)SC(=O)C1=C1C=C(C)N(CCO)C(C)=C1	5	9	99*	-1
Cc1ccc(C(=O)Nc2ccc(SC(F)F)cc2)s1	-15	-6	10	2
Cc1cccc(-c2nc(CS(=O)CC(=O)NCCc3ccc(Cl)cc3)c(C)o2)c1 (stereo not given)	0	-7	91*	3
c1cncc(CN=C2Nc3ccccc3CS2)c1	-1	3	98*	0
C[C@H]1COC(=O)CCCC/C=C\C[C@H](CC(=O)N(CCO)Cc2ccccc2)C(=O)N1	0	/	-8	-4
CC(C)NC(=O)COC(=O)Cn1[nH]c(=O)c2ccccc2c1=O	80*	12	8	-1
O=c1[nH]c(=S)[nH]c2c1C(c1ccc(Br)cc1)c1c([nH]c(=S)[nH]c1=O)O2	2	80*	/	/
COc1ccccc1CN(C)C(=O)c1cc(-c2cc(OC)c(OC)c(OC)c2)nc2ccccc12	50*	6	/	10
O=S(=O)(/C(=C\c1ccc(C(F)(F)F)cc1)c1nc2ccccc2[nH]1)c1ccccc1	-18	/	/	/
